For this assay, the system named is PDPK1.

For the molecule `CNc1nc(-c2ccc3c(N)n[nH]c3c2)cc(N2C[C@@H](C(=O)NC3CCCCC3)CC[C@H]2C)n1` [GSK2334470], the Kinases covered result was “PDPK1”.
